# Activity calls are given as the source filed them. The call rests on the fitted dose curve; in most records, active means well fitted curve in the direction sought with a large enough effect; inactive means no such curve, though single readings can be large or run the other way.
# Test: qHTS for small molecule inhibitors of Yes1 kinase: Counter Assay (AID 686950);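 further: no kinase present so only ADP-Glo detection of a fixed ADP amount is tested; luminescence from ADP-Glo reporting ADP in a fixed ATP and ADP mixture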
# Conditions: series mostly up to 76.9 µM
# How it was run: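 Luminescence read-out from ADP-Glo quantifies a fixed ADP amount (0.02 mM ADP with 0.08 mM ATP) after 60 min at room temperature; signal is normalized between DMSO wells with ATP/ADP and with 0.1 mM ATP alone.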
row,SMILES,outcome
1,CCCc1nc2c(C)cc(-c3nc4ccccc4n3C)cc2n1Cc1ccc(-c2ccccc2C(=O)O)cc1,inactive
2,CCOc1cc(N2CCC(O)CC2)ccc1Nc1ncc2c(n1)N(C)c1ccccc1C(=O)N2C,inactive
3,CN([C@@H](Cc1ccc(OS(=O)(=O)c2cccc3cnccc23)cc1)C(=O)N1CCN(c2ccccc2)CC1)S(=O)(=O)c1cccc2cnccc12,inactive
4,Cc1ccc(NC(=O)c2cccc(C(C)(C)C#N)c2)cc1Nc1ccc2ncn(C)c(=O)c2c1,inactive
5,OCCC#Cc1nc(-c2ccc(F)cc2)c(-c2ccncc2)n1CCCc1ccccc1,inactive
6,C#Cc1cccc(Nc2ncnc3cc(OCCOC)c(OCCOC)cc23)c1,inactive
7,CC(=O)NC(C)c1ccc(Oc2ccc(OC(C)C)cc2)cc1 (stereo unspecified),inactive
8,Cn1cnc2c(F)c(Nc3ccc(Br)cc3Cl)c(C(=O)NOCCO)cc21,inactive
9,COc1ccc(CC2=NN3C([C@@H](CCc4ccccc4)[C@@H](C)O)=NC(C)C3C(=O)N2)cc1OC (stereo partly specified),inactive
10,COc1ccc(CCN2CCN(CCCc3ccccc3)CC2)cc1OC,inactive
11,CCC(=O)N[C@H]1CC[C@H](C(=O)N(C)c2ccc(-c3nc4ccccc4o3)cc2)C1,inactive
12,COc1cc(Nc2ncc3c(n2)-c2ccc(Cl)cc2C(c2c(F)cccc2OC)=NC3)ccc1C(=O)O,inactive
13,CNC(=O)c1ccc(C)c(-n2c(C)cc(OCc3ccc(F)cc3F)c(Br)c2=O)c1,inactive
14,CCc1ccc(CCOc2ccc(CC3SC(=O)NC3=O)cc2)nc1 (stereo unspecified),inactive
15,CC(C)C[C@H](NC(=O)[C@@H](O)[C@H](N)Cc1ccccc1)C(=O)O,inactive
16,O=C(OCC#CCSc1nnc(-c2ccc3ccccc3c2)o1)c1cc2ccccc2s1,inactive
17,COc1cc2nccc(Oc3ccc(NC(=O)NC4CC4)c(Cl)c3)c2cc1C(N)=O,inactive
18,N#Cc1ccc(C(c2ccc(C#N)cc2)n2cncn2)cc1,inactive
19,CCN(CC)CCCC(C)Nc1nc(C)cc(Nc2ccc3nc(C)cc(N)c3c2)n1 (stereo unspecified),inactive
20,CC1(C)CNc2cc(NC(=O)c3cccnc3NCc3ccncc3)ccc21,inactive
21,CC1(C)Cc2c(-c3ccccc3)c(-c3ccc(Cl)cc3)c(CC(=O)O)n2C1,inactive
22,C[C@@H]1CN(Cc2ccc(F)cc2)[C@@H](C)CN1C(=O)c1cc2c(C(=O)C(=O)N(C)C)cn(C)c2cc1Cl,inactive
23,Nc1nc2[nH]cc(CCc3ccc(C(=O)N[C@@H](CCC(=O)O)C(=O)O)cc3)c2c(=O)[nH]1,inactive
24,NC(=O)C1CCCc2c1[nH]c1ccc(Cl)cc21 (stereo unspecified),inactive
25,CN(C)C(=O)c1ccc(S(=O)(=O)c2ccc(NC(=O)[C@@](C)(O)C(F)(F)F)c(Cl)c2)cc1,inactive
26,CC(C)OC(=O)C1=CN(C(=O)c2ccc(F)c(F)c2)CC(C)(C)c2c1[nH]c1ccccc21,inactive

# Source: PubChem BioAssay (NCATS)
